Reference: the supplement of paper PMC6555819

Assays:
Assay in all cases: PBM binding z-score (relative to random genomic background probes); higher = stronger binding; sequences stand for … in GC…GCGATTGACAGCGTAGAATGAAGG
[1] = tested on: FXR:RXRa (NR concentration 270 nM, RXRa partner concentration 90 nM)
How it was run: (§1)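 For binding z-scores, the reference was random background probes on custom Agilent 4×180K protein-binding microarrays. These arrays were incubated 1 h with ligand-free nuclear receptor dimers in PBS pH 7.4, 2% milk, 0.02% Triton X-100, 1 mM DTT, 0.2 mg/mL BSA and 0.4 mg/ml salmon testes DNA. Fluorescence was scanned after antibody detection of each partner (one per run) and regression-normalized.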

[2] = tested on: LXRa:RXRa (NR concentration 270 nM, RXRa partner concentration 90 nM)
How it was run: as §1

[3] = tested on: LXRa homodimer (NR concentration 270 nM)
How it was run: as §1

[4] = tested on: LXRb:RXRa (NR concentration 270 nM, RXRa partner concentration 90 nM)
How it was run: as §1

[5] = tested on: LXRb homodimer (NR concentration 270 nM)
How it was run: as §1

[6] = tested on: PPARa:RXRa (NR concentration 270 nM, RXRa partner concentration 90 nM)
How it was run: as §1

[7] = tested on: PPARg:RXRa (NR concentration 180 nM, RXRa partner concentration 90 nM)
How it was run: as §1

[8] = tested on: PPARg:RXRa 270nM:90nM, anti-RXR (NR concentration 270 nM, RXRa partner concentration 90 nM)
How it was run: as §1

[9] = tested on: PPARg:RXRa 30nM:10nM, anti-RXR (NR concentration 30 nM, RXRa partner concentration 10 nM)
How it was run: as §1

[10] = tested on: PPARg:RXRa 90nM:30nM, anti-RXR (NR concentration 90 nM, RXRa partner concentration 30 nM)
How it was run: as §1

[11] = tested on: PPARg:RXRa DBDmut IVT, anti-RXR (DBD mutation: RXRa K156A/R161A, NR concentration 270 nM, RXRa partner concentration 90 nM)
How it was run: as §1

[12] = tested on: PPARg:RXRa IVT, anti-PPARg (NR concentration 270 nM, RXRa partner concentration 90 nM)
How it was run: as §1

[13] = tested on: PPARg DBDmut:RXRa IVT, anti-PPARg (DBD mutation: PPARg1 K132A/R137A, NR concentration 270 nM, RXRa partner concentration 90 nM)
How it was run: as §1

[14] = tested on: PPARg DBDmut IVT, anti-PPARg (DBD mutation: PPARg1 K132A/R137A, NR concentration 270 nM)
How it was run: as §1

[15] = tested on: PPARg homodimer (NR concentration 180 nM)
How it was run: as §1

[16] = tested on: PXR:RXRa (NR concentration 270 nM, RXRa partner concentration 90 nM)
How it was run: as §1

[17] = tested on: PXR homodimer (NR concentration 270 nM)
How it was run: as §1

[18] = tested on: RARa:RXR (NR concentration 270 nM, RXRa partner concentration 90 nM)
How it was run: as §1

[19] = tested on: RARa homodimer (NR concentration 270 nM)
How it was run: as §1

[20] = tested on: RARb:RXRa (NR concentration 270 nM, RXRa partner concentration 90 nM)
How it was run: as §1

Row | Sequence | PBM binding z-score [1] | PBM binding z-score [2] | PBM binding z-score [3] | PBM binding z-score [4] | PBM binding z-score [5] | PBM binding z-score [6] | PBM binding z-score [7] | PBM binding z-score [8] | PBM binding z-score [9] | PBM binding z-score [10] | PBM binding z-score [11] | PBM binding z-score [12] | PBM binding z-score [13] | PBM binding z-score [14] | PBM binding z-score [15] | PBM binding z-score [16] | PBM binding z-score [17] | PBM binding z-score [18] | PBM binding z-score [19] | PBM binding z-score [20]
1 | AATACCGGGTCACTAGGCCAGAGTAGGTACGAAT | 4.09 | 3.51 | 0.369 | 2.69 | 0.134 | 5.09 | 6.97 | 5.93 | 2.96 | 4.9 | 4.09 | 6.04 | 0.988 | 0.334 | 1.7 | 2.32 | -0.108 | 3.37 | 0.616 | 3.47
2 | AGTCAAAGTTCAGCTAGGTAACGTAAGATATGCT | 3.9 | 3.86 | 1.68 | 1.91 | 0.177 | 3.34 | 4.61 | 4.73 | 2.11 | 4.07 | 0.153 | 2.1 | 0.968 | 0.836 | 1.67 | 3.01 | 1.8 | 2.29 | 1.19 | 4.37
3 | ACCCGGAGGACAAAGGTCAGAGCTACGCCAGTGA | 4 | 4.23 | 1.65 | 3.55 | 0.448 | 5.01 | 6.33 | 6.32 | 3.97 | 5.95 | 0.224 | 2.99 | -0.0126 | -0.296 | 2.98 | 4.14 | 0.302 | 5 | 0.962 | 4.51
4 | TCGAGTAGGTTAGTCGGGGCAATCAGCCAACATA | 0.297 | -0.165 | -0.263 | 0.224 | -1.01 | 0.796 | 0.0628 | 0.946 | 1.01 | 0.797 | 2.37 | 2.34 | -0.202 | -1.1 | -0.0632 | 0.138 | -0.459 | 0.453 | -0.959 | 0.473
5 | CCTTACGGGTCACTGGCAGGTTATAGCATTTGGA | 5.13 | 4.36 | 0.174 | 3.52 | -0.315 | 5.15 | 4.06 | 4.83 | 1.9 | 3.26 | 2.85 | 3.68 | 0.22 | 1.16 | 3.67 | 4.02 | 0.0403 | 5.02 | 0.895 | 3.99
6 | AGAATGAGGTTACCAAAGATCAGGGTAACGCTTG | 2.45 | 6.27 | -0.1 | 3.22 | -0.278 | 3.65 | 2.8 | 3.14 | 1.16 | 2.54 | 4.2 | 3.74 | 1.58 | 0.777 | 1.01 | 1.83 | -0.213 | 2.59 | -0.485 | 2.2
7 | CAGCCTAGGTCAGGGCAAGTATAGGAGGAACGTT | 2.01 | 1.35 | -0.33 | 0.587 | -1.01 | 2.23 | 1.32 | 1.24 | -0.349 | 0.306 | 1.79 | 2 | -0.618 | -1.17 | 0.755 | 0.56 | -0.274 | 1.19 | -0.273 | 3.7
8 | AATATAGGGTCACTAGGCCAGAGTAGGTACGAAT | 6.26 | 5.13 | 0.894 | 4.07 | 0.704 | 5.67 | 8.45 | 6.68 | 3.94 | 5.68 | 5.21 | 6.14 | 2.32 | 1.64 | 2.41 | 3.05 | 0.508 | 4.66 | 0.81 | 4.11
9 | ACTAGCAGGCCAAGGGTCACACAAGATTAGTCCG | 3.44 | 3.18 | 0.449 | 3.38 | -0.147 | 4.88 | 8.73 | 6.99 | 6.3 | 7.72 | 1.49 | 4.04 | -0.112 | -0.266 | 1.49 | 3.56 | 0.101 | 4.6 | 0.267 | 3.76
10 | CAAACTCGGTCAAGAGGTCAAAGTCCGCTTCCCG | 6.2 | 5.96 | 6.55 | 5.13 | 1.61 | 5.82 | 5.83 | 5.99 | 3.41 | 5.47 | 4.29 | 5.27 | 1.06 | 1.86 | 4.18 | 5.89 | 2.01 | 6.63 | 1.95 | 5.01
11 | CTCGAAAGGTCGTGCTCAGGTGAGTATCCCAAAC | 4.79 | 3.79 | 0.264 | 3.34 | 0.35 | 4.61 | 2.17 | 3.89 | 0.803 | 2.2 | 0.866 | 1.8 | 0.243 | -0.461 | 1.25 | 3.1 | 0.327 | 3.67 | -0.0794 | 3.83
12 | CCTACTGGTCCATTCAGAGGTCATTGATCATATG | 2.73 | 4.6 | 7.06 | 3.9 | 1.12 | 3.32 | 0.652 | 1.92 | 0.224 | 1.05 | 0.337 | 1.32 | -0.102 | 0.307 | 3.17 | 4.52 | 4.29 | 4.42 | 1.99 | 2.89
13 | GCATATAGGTAATACAAGGTGAAAGTACGATTGT | 0.899 | 2.24 | 0.263 | 0.874 | -0.16 | 1.82 | 1.98 | 1.86 | 0.776 | 1.17 | 3.58 | 3.44 | 1.47 | 0.563 | 0.701 | 0.648 | 0.0601 | 1.84 | 0.78 | 0.387
14 | CGTCAACGTTCAAGGTAACGTAACAGAAAGCAGC | -0.152 | -0.339 | -0.374 | -0.129 | -0.566 | -0.0131 | 0.721 | -0.237 | -0.128 | -0.193 | -0.333 | 0.375 | -0.0516 | -0.229 | -0.442 | -0.292 | -0.379 | -0.0345 | -0.412 | 0.89
